In the supplement of paper PMC10849652:
About 8,800 targets were measured; listed, in parts, are those with a hit and a random draw of the rest. About 0.5% of all pairs of compound and target were hits.

compound: Cc1cc(Nc2cc(N3CCN(C)CC3)nc(Sc3ccc(NC(=O)C4CC4)cc3)n2)n[nH]1 [tozasertib]; assay: log2 fold change, soluble protein after heating vs DMSO (PISA); higher = thermal stabilisation; K562 lysate, 10 uM; active = over 0.2 and 3.5 SD of the protein, either way, in both replicates (recomputed)
Method in brief: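 A 30 min treatment with 10 μM compound was applied to crude K562 extract at 1 mg/mL protein in PBS pH 7.4 with 1 mM MgCl2. Heating for 3 min spanned 48°C-58°C, after which aliquots were pooled, adjusted to 0.5% NP-40 at 4°C and spun at 21,000xg for 90 min. TMTpro 16plex LC-MS/MS of the supernatant, with channel sums equalised, gave values recorded as log-two fold change in thermal stability against solvent controls, from duplicates.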

Sequence of UniProt P27361 (P27361 whole entry, looked up): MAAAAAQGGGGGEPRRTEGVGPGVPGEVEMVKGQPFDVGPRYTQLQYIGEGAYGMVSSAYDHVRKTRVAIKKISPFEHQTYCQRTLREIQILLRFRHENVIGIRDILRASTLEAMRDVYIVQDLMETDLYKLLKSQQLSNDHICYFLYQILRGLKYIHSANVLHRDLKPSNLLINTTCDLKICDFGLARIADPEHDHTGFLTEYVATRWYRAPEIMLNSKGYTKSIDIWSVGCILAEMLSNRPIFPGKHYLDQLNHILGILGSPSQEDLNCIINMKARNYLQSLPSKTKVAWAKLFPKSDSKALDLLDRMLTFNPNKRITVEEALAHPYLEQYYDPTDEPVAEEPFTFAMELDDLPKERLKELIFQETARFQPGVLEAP
Sequence of UniProt Q15334 (Q15334 whole entry, looked up): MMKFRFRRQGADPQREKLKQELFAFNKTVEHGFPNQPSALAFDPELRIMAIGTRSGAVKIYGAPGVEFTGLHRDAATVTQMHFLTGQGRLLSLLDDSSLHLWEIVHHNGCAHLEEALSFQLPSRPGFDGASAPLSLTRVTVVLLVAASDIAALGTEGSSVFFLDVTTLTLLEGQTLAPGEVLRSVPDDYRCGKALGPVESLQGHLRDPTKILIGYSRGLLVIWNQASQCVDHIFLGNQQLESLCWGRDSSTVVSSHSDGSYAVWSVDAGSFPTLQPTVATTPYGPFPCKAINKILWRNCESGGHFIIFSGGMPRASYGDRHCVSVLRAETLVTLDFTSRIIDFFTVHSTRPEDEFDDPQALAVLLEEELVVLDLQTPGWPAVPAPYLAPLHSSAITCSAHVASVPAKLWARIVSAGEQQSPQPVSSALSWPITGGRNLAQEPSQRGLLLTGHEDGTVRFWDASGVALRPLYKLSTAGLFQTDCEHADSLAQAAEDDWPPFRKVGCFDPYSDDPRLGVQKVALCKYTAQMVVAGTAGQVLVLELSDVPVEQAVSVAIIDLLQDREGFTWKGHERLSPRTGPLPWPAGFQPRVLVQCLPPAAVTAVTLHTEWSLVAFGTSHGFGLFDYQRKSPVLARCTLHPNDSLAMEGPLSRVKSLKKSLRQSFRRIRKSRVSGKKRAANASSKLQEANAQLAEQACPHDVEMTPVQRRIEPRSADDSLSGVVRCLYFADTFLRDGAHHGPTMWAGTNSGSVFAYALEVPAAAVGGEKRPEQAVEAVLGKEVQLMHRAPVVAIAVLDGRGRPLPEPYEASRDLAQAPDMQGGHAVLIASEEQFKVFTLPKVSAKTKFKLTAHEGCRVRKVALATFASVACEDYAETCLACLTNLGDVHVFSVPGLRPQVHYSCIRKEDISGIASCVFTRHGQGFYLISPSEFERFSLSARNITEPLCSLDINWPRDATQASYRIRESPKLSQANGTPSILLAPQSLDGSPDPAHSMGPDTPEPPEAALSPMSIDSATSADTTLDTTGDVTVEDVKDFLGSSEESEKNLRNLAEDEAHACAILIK
Sequence of UniProt Q9BTE3 (Q9BTE3 whole entry, looked up): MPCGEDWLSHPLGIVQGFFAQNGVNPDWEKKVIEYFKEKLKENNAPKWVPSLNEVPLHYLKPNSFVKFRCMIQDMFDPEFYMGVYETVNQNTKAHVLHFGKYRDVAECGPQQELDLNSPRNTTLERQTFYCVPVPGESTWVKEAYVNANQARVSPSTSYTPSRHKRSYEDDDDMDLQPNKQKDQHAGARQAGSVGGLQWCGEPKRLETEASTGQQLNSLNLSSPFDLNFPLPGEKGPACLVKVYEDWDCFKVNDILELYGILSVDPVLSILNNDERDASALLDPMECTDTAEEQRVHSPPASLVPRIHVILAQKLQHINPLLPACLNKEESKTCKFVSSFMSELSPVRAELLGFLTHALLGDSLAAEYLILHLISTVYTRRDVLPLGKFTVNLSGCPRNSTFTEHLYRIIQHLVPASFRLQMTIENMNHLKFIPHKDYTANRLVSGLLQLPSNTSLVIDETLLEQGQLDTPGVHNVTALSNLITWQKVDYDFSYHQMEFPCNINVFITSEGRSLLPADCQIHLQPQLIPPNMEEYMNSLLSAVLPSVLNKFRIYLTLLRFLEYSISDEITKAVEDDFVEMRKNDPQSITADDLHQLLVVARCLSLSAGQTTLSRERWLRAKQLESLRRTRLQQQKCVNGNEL
Sequence of UniProt Q16644 (Q16644 whole entry, looked up): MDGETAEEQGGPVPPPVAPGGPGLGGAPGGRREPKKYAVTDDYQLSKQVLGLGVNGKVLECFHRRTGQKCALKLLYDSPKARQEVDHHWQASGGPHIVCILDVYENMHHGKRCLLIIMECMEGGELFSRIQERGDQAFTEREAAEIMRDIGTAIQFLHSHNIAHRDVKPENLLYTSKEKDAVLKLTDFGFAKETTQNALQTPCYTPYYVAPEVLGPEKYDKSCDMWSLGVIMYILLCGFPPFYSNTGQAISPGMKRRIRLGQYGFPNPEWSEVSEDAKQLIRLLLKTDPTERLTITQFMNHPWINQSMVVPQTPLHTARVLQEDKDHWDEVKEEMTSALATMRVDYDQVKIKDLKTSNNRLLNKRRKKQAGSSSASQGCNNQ
Sequence of UniProt O14733 (O14733 whole entry, looked up): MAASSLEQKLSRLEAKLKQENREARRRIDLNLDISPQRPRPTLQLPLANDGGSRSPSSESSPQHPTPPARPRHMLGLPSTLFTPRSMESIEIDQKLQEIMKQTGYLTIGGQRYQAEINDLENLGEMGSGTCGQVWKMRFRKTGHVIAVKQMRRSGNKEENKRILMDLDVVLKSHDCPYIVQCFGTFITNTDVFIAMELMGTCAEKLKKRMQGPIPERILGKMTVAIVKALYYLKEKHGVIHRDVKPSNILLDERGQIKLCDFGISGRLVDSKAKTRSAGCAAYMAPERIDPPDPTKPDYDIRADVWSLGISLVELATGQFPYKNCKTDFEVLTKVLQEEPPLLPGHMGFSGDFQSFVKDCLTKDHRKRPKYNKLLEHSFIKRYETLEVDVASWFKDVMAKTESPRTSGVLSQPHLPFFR
Sequence of UniProt Q16539 (Q16539 whole entry, looked up): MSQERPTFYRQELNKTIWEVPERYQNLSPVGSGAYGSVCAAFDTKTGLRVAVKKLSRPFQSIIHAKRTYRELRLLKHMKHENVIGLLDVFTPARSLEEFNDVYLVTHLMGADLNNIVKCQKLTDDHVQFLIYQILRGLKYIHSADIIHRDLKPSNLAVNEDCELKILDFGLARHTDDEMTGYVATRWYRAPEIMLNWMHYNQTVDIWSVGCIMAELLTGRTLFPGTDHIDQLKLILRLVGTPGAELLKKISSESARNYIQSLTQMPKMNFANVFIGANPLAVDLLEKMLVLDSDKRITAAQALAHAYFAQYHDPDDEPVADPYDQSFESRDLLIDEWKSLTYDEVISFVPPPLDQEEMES
Sequence of UniProt Q9Y4K4 (Q9Y4K4 whole entry, looked up): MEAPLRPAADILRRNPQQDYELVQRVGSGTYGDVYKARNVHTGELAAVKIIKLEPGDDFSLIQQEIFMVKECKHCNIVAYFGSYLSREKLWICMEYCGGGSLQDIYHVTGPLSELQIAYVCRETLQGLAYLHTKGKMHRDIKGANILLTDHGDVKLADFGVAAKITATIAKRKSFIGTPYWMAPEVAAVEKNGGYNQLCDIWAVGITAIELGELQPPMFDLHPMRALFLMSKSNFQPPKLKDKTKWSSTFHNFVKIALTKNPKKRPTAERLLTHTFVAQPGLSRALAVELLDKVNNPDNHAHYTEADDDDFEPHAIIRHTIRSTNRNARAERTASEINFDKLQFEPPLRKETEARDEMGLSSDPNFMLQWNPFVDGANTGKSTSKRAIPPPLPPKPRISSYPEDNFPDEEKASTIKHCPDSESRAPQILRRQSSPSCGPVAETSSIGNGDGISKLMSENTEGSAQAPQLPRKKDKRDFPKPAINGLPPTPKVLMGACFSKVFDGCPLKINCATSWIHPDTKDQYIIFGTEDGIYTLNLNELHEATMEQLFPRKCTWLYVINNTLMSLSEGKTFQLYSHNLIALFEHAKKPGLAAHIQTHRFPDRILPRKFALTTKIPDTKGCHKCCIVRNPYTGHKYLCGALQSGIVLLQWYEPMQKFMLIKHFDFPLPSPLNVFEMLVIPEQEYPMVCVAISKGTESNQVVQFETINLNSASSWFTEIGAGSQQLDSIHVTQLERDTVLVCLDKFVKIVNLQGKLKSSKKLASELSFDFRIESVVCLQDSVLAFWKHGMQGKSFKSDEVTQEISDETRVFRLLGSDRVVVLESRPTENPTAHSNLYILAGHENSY
Sequence of UniProt Q8N4N3 (Q8N4N3 whole entry, looked up): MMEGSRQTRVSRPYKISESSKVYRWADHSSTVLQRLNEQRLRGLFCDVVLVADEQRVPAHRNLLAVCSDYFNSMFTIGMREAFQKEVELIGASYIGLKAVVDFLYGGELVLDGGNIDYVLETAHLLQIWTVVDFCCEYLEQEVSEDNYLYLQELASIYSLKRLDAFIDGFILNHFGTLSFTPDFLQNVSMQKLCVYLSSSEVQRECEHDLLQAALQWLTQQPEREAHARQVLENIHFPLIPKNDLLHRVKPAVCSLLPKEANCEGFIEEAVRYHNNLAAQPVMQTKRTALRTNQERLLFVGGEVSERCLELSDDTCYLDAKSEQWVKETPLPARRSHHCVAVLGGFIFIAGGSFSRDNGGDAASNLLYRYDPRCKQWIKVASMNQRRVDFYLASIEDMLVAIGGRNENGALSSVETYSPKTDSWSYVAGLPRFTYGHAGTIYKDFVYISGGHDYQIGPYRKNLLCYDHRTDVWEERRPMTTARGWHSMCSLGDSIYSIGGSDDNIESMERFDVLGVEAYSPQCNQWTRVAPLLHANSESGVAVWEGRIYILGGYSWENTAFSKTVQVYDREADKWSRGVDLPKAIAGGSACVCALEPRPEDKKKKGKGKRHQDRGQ

log2 fold change, inactive:
MAP2K7 isoform 4 (UniProt O14733) -0.04
LIG4 (UniProt P49917) -0.034
KRIT1 (UniProt O00522) -0.043
MAPKAPK3 (UniProt Q16644) 0.046
MAPK3 (UniProt P27361) -0.038
KLHL36 (UniProt Q8N4N3) 0.014
MCMBP isoform 2 (UniProt Q9BTE3) 0.013
MAP4 isoform 5 (UniProt P27816) 0.008
MAP4K5 (UniProt Q9Y4K4) 0.152
MAPK14 isoform 2 (UniProt Q16539) 0.001
LLGL1 (UniProt Q15334) 0.054
